We go through 64 compounds from ChEMBL document CHEMBL4513216, “Probing the Open Global Health Chemical Diversity Library for Multistage-Active Starting Points for Next-Generation Antimalarials” (ACS Infect Dis, 2020).

SMILES strings stand for the structures. Hit rate of the full screen: of about 69,000 compounds, about 8,600 (12%) showed an effect of 50% or more. Only a selection was taken, and strong results are over-represented in it overall.

This assay deals with Plasmodium berghei. As to the kind of experiment: Screen against P. berghei liver stage (PbLuc), transformed with Luciferase, at 10uM. Type of assay: functional, HepG2. Conditions: tested at 10 uM.
Turning to `Cc1ncccc1CNCC1CCCN1c1cccnn1` (centres undefined), the INHIBITION stood at 7.67%.

Consider `Cc1cccc(C)c1Nc1noc2c1CN(C(=O)c1cn(C)cn1)CC2`, for which the INHIBITION is recorded as 25.4%.

Take `Cc1cccc(C(C(=O)N(C)CCc2cn[nH]c2)N(C)C)c1` (centres undefined): the INHIBITION is 42.6%.

As for `c1ccc(CCN2CCc3c(ncn3C3CC3)C2)nc1`, the INHIBITION is reported as -24.7%.

For the compound `Cc1noc(C(C)C)c1C(=O)NCc1ccc2c(c1)OCCO2`, the INHIBITION was found to be -28.4%.

As for `O=C(CC[C@@H]1CCCN2CCCC[C@H]12)N1CCC(c2nnc[nH]2)CC1`, the INHIBITION is -9.8%.

In the case of `Cn1c(=O)oc2ccc(NC(=O)N3CCOCC3)cc21`, the INHIBITION is on record as 53.9%.

Regarding `CN(C)c1ccc(NC(=O)C2CN(Cc3ccccc3)CCO2)cn1` (centres undefined), the INHIBITION was 52.6%.

As to `O=C(C1COCCO1)N1CCN(CC(F)(F)F)c2ccccc21` (centres undefined), the INHIBITION is -8.22%.

In the case of `c1ccc(OCCCN2CCN(c3ccc4nncn4n3)CC2)cc1`, the INHIBITION is on record as 86.1%.

`CCC(=O)N1CCc2onc(CNS(C)(=O)=O)c2C1`: the INHIBITION is 69.3%.

As for `NCCc1n[nH]c(=O)n1-c1cccc2ccccc12`, the INHIBITION worked out at 30%.

Turning to `Cc1nc(C2CCCN2C(=O)CCCn2cccn2)no1` (centres undefined), the INHIBITION is given as -25.9%.

Take `COCCOCC(=O)Nc1cc(C)ccc1F`: the INHIBITION is recorded as -18.9%.

Consider `Cc1noc(C)c1CN1CCO[C@H]2CN(Cc3cccc(F)c3)C[C@H]21`, for which the INHIBITION is listed as 62.9%.

For the compound `Cn1cc(CN2CC[C@@H]3[C@@H](CO[C@H]3CNC(=O)c3ccco3)C2)cn1`, the INHIBITION is -16.9%.

With `CC(C)c1nnc2n1CC(CNc1cnc3ccccc3n1)CC2` (centres undefined), the INHIBITION came to 43.4%.

As to `CCOC(=O)CC(C)NC(=O)c1cn(Cc2ccccc2F)nn1` (centres undefined), the INHIBITION is on record as -44.2%.

Take `COc1ccc(CC(=O)NC2CCN(CC(F)F)CC2)cc1OC`: the INHIBITION is listed as 14.4%.

With `CCOCc1cnc2n1CCN(Cc1nc(C)cs1)C2C` (centres undefined), the INHIBITION is listed as 41%.

Turning to `CC(O)c1cccc(N2CCC3(CC2)Nc2ccccc2NC3=O)n1` (centres undefined), the INHIBITION is 0.705%.

As to `O=C(CN1CCCC1c1nc(-c2ccccc2)no1)N1CCOCC1` (centres undefined), the INHIBITION is listed as -21.8%.

For `c1cncc(OC2CCN(CCn3cc4ccccc4n3)CC2)c1`, the INHIBITION came to 50.8%.

For the compound `CCNC(=O)CCc1c(C)nc2cc(O)nn2c1C`, the INHIBITION is listed as 55.9%.

As for `CN1CCc2c(c(COc3cncnc3)nn2CC2CC2)C1`, the INHIBITION was found to be 24.6%.

For `Cc1occc1C(=O)N1C[C@@H]2CCCO[C@@H]2[C@H](N(C)Cc2ccco2)C1`, the INHIBITION was found to be 43.9%.

Turning to `CC(C)n1nc2c(cc1=O)CN(Cc1nc(-c3ccco3)no1)CC2`, the INHIBITION came to 54.4%.

For the compound `COCCNC(=O)[C@@H]1CC[C@@H]2[C@@H](CCN2c2ncc(F)cn2)O1`, the INHIBITION was determined as 0.734%.

Turning to `Cc1ccc(C(=O)Cc2c(Cl)nc3n(C)c(=O)n(C)c(=O)n23)cc1`, the INHIBITION turned out to be 85%.

As for `c1csc(CN2CCCC3(COCCN(c4cnccn4)C3)C2)c1` (centres undefined), the INHIBITION was 18.3%.

Consider `O=C1OCCC1N1CCN(c2ccc(O)cc2)CC1` (centres undefined), for which the INHIBITION was 43.1%.

As to `COC(=O)C1CCN(C(=O)Cn2nc(C)nc2-c2ccccc2)CC1`, the INHIBITION came out at -3.48%.

As for `NC(c1ccc(Cl)cc1)c1cccs1` (centres undefined), the INHIBITION stood at 22.5%.

In the case of `O=C(O)CCn1nc(C(F)(F)F)c(Cl)c1C1CC1`, the INHIBITION was found to be 31.7%.

Regarding `CCN(CC)S(=O)(=O)N1CCCC(c2ncc3c(n2)CCN(C)C3)C1` (centres undefined), the INHIBITION is 43.25%.

On to `Cn1cc(Cl)cc1C(=O)N1CCCN(Cc2nccn2C)CC1`, for which the INHIBITION is listed as 0.16%.

For `O=C(O)C1CCCN1c1nc(-c2ccc(Cl)cc2)cc(C(F)(F)F)n1` (centres undefined), the INHIBITION is 26.7%.

As to `Cc1nn(C)c(C)c1-c1nccnc1CC1CCNCC1`, the INHIBITION is reported as -17.9%.

Regarding `CS(=O)(=O)c1ccc(NC(=O)NCCC2=CCCCC2)cc1`, the INHIBITION amounted to -165%.

With `CN(Cc1cn2c(n1)CN(CC1CCOC1)CC2)Cc1ccco1` (centres undefined), the INHIBITION stood at 53.2%.

On to `O=C1NC(c2cccnc2)=NC12CCN(CCCc1ccccc1)CC2`, for which the INHIBITION was 58.7%.

As to `Cc1cc(CN(C)CC2CCCN(CCc3ccc(Cl)cc3)C2)[nH]n1` (centres undefined), the INHIBITION turned out to be 86.6%.

Take `Cc1nc2cc(OCc3nc(C(=O)NC(CO)CO)co3)ccc2s1`: the INHIBITION is on record as 29.4%.

As to `CC(Cn1cccn1)NCCCc1nc(-c2cccs2)no1` (centres undefined), the INHIBITION is 10%.

`CC(C)CN1CCN(C)C2(CCN(c3nccs3)CC2)C1=O`: the INHIBITION turned out to be 45.2%.

Consider `Cc1cnc(C)c(Oc2ccc(Cl)c(CN3CCCC3)c2Cl)n1`, for which the INHIBITION is recorded as 90.3%.

As for `CCC(NC(=O)c1cc(CC(C)C)nn1C)c1ccnn1C` (centres undefined), the INHIBITION is reported as -18.2%.

For `Cc1nc(Nc2cnccn2)cc(C2CCCN2)n1` (centres undefined), the INHIBITION is 34.9%.

Consider `COc1cc(C(=O)Nc2nc(C)no2)cc(OC)c1Br`, for which the INHIBITION is 91.4%.

As for `CC(C)Cc1noc(CN2CCCN(C(=O)c3cccc(Cl)c3)CC2)n1`, the INHIBITION worked out at 68.3%.

Take `Cn1nc(C2CCN(C(=O)Cc3cccc(F)c3)CC2)c2cccnc21`: the INHIBITION is listed as 46.6%.

In the case of `Cc1cc(C(=O)NCC(Cc2cccc(F)c2)N2CCCCC2=O)no1` (centres undefined), the INHIBITION is on record as 34.9%.

Consider `O=c1[nH][nH]cc1-c1ccnc(NCCc2ccc(F)cc2)n1`, for which the INHIBITION is reported as 20.4%.

Turning to `Cc1c(NC(=O)c2noc3c2CCCC3)cnn1C`, the INHIBITION stood at 10%.

As to `COc1ncccc1C(=O)N1CCCC1c1c(C)nn(C)c1Cl` (centres undefined), the INHIBITION is -23.9%.

For `CC(=O)c1cc(C(=O)N2CCC3(CC2)Nc2ccccc2NC3=O)cs1`, the INHIBITION is 20.3%.

For `c1ccc(-c2nc(CN3CCCC(Cn4cncn4)C3)cs2)cc1` (centres undefined), the INHIBITION turned out to be -7.35%.

For `Cc1cc2n(n1)CC(CNC1CCN(c3ccccn3)CC1)CN2` (centres undefined), the INHIBITION worked out at 31.4%.

As for `Cc1ccc(NCc2nc3n(n2)CCCCC3)c(C)c1`, the INHIBITION was 2.69%.

Turning to `Cc1sc(NC(=O)CN2CCCC(c3ncc[nH]3)C2)c(C)c1C` (centres undefined), the INHIBITION worked out at 94.1%.

`CN(C)S(=O)(=O)c1ccc(=O)n(CC2CCCCO2)c1` (centres undefined): the INHIBITION came to 4.52%.

Take `CCC1=N[C@@]2(CC[C@@H]3CN(CC4CC4)C[C@@H]32)C(=O)N1CC`: the INHIBITION came to 7.31%.

`CNc1nc(N2CCN(C3CCCCC3)C(CCO)C2)nc2c1CCC2` (centres undefined): the INHIBITION is on record as 12%.

Regarding `Cc1ccn(-c2ccccc2NCc2cccnc2C)n1`, the INHIBITION is recorded as -11.8%.
